# Bioassay records: PubChem, several laboratories
# Sampled rows, rich in hits. Any-hit rate of the full collection: about 27%.
# CYP2C9 activ: activators of human CYP2C9; recombinant CYP2C9, luciferin-H conversion, luminescence; hits give high values; factor 1 = untreated enzyme, 0 = blocked; actives 1.4% (n = 96,000); AID 1024; activation factor at 5 µM;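 active means activation factor of 2 or more for CYP2C9 at a 5 µM dose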
# Cav32 inh: human Cav3.2 channel inhibition, primary screen | O95180 | Cav3.2-expressing cells, Fluo-4 calcium fluorescence FDSS; hits give low values | B-score at 10 µM | actives 4% (n = 100,000) | AID 449739;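 active means single-dose well whose peak fluorescence ratio is a statistical outlier from its plate by either plate-standardised score or position-corrected B-score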
# Target sequence (O95180 whole entry, looked up): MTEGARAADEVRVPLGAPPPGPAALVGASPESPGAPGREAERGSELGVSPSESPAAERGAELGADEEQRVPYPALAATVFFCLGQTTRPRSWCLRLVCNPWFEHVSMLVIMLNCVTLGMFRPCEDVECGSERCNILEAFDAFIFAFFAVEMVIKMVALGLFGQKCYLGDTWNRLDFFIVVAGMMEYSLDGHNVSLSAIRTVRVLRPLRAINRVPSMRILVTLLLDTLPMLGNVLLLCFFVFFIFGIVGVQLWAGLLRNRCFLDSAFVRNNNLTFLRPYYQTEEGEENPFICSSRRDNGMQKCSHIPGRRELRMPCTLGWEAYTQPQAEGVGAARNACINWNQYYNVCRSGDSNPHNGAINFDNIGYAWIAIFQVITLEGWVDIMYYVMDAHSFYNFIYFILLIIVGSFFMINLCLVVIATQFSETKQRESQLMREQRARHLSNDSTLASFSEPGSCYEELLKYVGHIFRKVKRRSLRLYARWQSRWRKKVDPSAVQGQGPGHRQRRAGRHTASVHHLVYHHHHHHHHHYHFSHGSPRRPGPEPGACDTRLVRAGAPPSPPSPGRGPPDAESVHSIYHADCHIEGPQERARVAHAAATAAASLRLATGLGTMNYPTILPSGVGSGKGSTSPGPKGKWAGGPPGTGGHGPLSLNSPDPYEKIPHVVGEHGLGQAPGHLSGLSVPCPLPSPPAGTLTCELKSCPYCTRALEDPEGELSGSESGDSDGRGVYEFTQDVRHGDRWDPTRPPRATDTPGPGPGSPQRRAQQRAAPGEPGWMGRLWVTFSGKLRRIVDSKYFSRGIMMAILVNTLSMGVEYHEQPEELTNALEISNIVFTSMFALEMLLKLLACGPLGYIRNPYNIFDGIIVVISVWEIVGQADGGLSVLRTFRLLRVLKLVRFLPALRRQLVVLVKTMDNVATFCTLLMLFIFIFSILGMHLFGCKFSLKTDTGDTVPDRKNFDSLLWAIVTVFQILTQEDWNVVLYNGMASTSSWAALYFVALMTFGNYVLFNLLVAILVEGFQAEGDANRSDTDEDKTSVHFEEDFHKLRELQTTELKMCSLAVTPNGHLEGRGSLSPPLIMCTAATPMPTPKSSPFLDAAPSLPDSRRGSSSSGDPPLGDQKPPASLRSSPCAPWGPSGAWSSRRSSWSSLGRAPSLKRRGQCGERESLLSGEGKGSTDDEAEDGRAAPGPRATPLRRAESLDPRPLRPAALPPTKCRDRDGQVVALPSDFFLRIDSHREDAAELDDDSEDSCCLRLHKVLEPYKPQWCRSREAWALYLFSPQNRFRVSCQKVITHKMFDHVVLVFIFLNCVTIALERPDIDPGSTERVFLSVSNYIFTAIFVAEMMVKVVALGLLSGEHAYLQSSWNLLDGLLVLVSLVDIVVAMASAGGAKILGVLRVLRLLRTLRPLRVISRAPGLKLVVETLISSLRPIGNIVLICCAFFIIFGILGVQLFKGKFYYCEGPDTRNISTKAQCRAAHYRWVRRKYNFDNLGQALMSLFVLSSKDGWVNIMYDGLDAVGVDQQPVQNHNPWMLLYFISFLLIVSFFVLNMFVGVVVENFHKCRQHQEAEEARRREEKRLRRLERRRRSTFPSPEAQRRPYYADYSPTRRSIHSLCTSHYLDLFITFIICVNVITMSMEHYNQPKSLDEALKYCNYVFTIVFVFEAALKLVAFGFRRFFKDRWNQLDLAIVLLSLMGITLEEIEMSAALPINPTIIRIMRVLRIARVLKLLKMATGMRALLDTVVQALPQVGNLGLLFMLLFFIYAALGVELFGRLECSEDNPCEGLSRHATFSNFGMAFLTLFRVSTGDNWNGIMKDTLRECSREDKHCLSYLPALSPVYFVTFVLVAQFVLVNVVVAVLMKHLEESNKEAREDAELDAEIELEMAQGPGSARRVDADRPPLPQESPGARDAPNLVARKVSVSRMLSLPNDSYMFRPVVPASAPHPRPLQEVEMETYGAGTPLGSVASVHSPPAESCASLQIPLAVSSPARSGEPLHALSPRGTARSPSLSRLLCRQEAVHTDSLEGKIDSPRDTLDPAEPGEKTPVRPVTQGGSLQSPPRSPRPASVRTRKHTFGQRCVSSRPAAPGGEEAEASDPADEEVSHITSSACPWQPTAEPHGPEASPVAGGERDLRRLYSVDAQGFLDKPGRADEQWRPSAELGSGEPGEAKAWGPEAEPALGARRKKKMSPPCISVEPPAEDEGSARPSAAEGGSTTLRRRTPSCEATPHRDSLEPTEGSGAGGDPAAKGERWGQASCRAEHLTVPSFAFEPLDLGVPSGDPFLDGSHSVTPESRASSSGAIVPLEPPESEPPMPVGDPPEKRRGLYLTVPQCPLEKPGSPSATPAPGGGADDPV
# CYP2C19 inh: blocks human cytochrome P450 2C19. P33261. AID 778. actives 21% (n = 96,000). inhibition, % at 5 µM. CYP2C19 Supersomes, luciferin-H EGE luminescence, 30 min;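 active means CYP2C19 inhibition above a set limit at 5 µM in the primary screen, cut at about 50% in these data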
# CYP2C9 inhib: inhibitors of human CYP2C9. CYP2C9 Supersomes, luciferin-H conversion, luminescence. inhibition, % at 5 µM. actives 20% (n = 96,000);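 active means blocking of liver enzyme CYP2C9 beyond about 50% at 5 µM, limit read from the data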
# CYP2C19 activ: increases human CYP2C19 enzyme activity; P33261; recombinant CYP2C19, luciferin-H EGE luminescence; hits give high values; 0 = fully inhibited enzyme, 1 = untreated enzyme; activation factor at 5 µM; 96,000 tested, under 10 active; AID 1025;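 active means activation factor of at least 2 at 5 µM in the primary screen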
# A number is an active result; - = inactive; . = not tested or not shown.
SMILES,CYP2C9 activ,Cav32 inh,CYP2C19 inh,CYP2C9 inhib,CYP2C19 activ
CC1CN(C2CCN(C(=O)c3ccccc3Cl)CC2)CC(C)O1 (stereo unspecified),-,.,-,-,-
Cc1ccc(NC(=O)CN2C(=O)C(C)Oc3ccccc32)nc1 (stereo unspecified),-,-,-,-,-
O=C(O)C1CCCCC1C(=O)NCCCn1ccnc1 (stereo unspecified),-,-,-,-,-
Cn1c(=O)n(CCc2ccccc2)c(=O)c2c1nc1n2CCCN1CCc1ccccc1,-,.,92,93,-
Cn1c(=O)c(N=O)c(N)n(Cc2ccccc2)c1=S,.,-,.,.,.
CCCN(Cc1cc2cc(OC)ccc2[nH]c1=O)C(=O)c1ccncc1,-,-,68,-,-
CC1(C)c2ccccc2N2CC(=O)NC21/C=C/c1ccco1 (stereo unspecified),-,-,-,-,-
Cc1ccccc1NC(=O)c1cc(S(=O)(=O)N2CCCCC2)cs1,-,-,-,51,-
Fc1ccc(CNc2cnccn2)cc1,-,-,-,-,-
COc1ccc(S(=O)(=O)N2CCN(Cc3ccc(Cl)cc3)CC2)cc1,-,-,63,-,-
CC(=O)c1c(C)[nH]c(C(=O)OCn2nnc3ccccc3c2=O)c1C,-,-,-,-,-
CCS(=O)(=O)N1CCC(NC(=O)C2CCCCC2)CC1,-,-,-,-,-
O=C(NCCN1CCOCC1)c1ccncc1,-,-,81.3,-,-
CCOc1ccc(C2NC(=O)c3ccccc3O2)cc1 (stereo unspecified),-,-,-,-,-
COc1ccc(NC(=O)c2nc3nccc(C)n3n2)cn1,-,-,-,-,-
CC(C)CNC(=O)COC(=O)c1cc(S(=O)(=O)N2CCCCC2)ccc1N1CCOCC1,-,-,-,69,-
O=S(=O)(Nc1ccc2nc(C(F)(F)F)[nH]c2c1)c1ccccc1,-,-,100.4,81.2,-
C=CCn1c(CSCc2ccc(C)cc2)nnc1SCC(=O)NCc1ccccc1,-,-3.6,80.2,79.1,-
Cc1ccc2[nH]cc(CCNC(=O)Nc3ccccc3)c2c1,-,-3.9,97,54,-
Cc1cccc(S(=O)(=O)c2c(N)n(/N=C/c3ccccc3)c3nc4ccccc4nc23)c1,-,-,-,54.7,-
CSc1nc(=O)n(-c2ccccc2)c(C)c1C(C)=O,-,-,-,-,-
c1ccc(CSc2nnc(-c3ccco3)n2Cc2ccco2)cc1,-,-,78,-,-
CC(=O)Oc1ccc2c(c1)c(C(C)=O)c(C)n2C,-,-,-,-,-
CCC(C(=O)NC1CCCCC1)n1c(SCc2cccc(F)c2)nc2ccncc21 (stereo unspecified),.,-,.,.,.
O=C(CSc1cccc(C(F)(F)F)c1)NC(=O)NCc1ccco1,-,-5.3,-,-,-
SMILES,CYP2C9 activ,Cav32 inh,CYP2C19 inh,CYP2C9 inhib,CYP2C19 activ
O=C(Nc1nc2ccccc2s1)C1CC(=O)N(c2ccccc2)C1 (stereo unspecified),-,-5.1,-,-,-
Cc1cccc(N(CC(N)=O)C2SC(=O)NC2=O)c1 (stereo unspecified),.,-,.,.,.
NCCc1nnc(SCc2ccc(F)cc2)o1,-,-,90,75,-
CC(C)NS(=O)(=O)c1ccc(OCC(N)=O)c(Cl)c1,-,-,-,-,-
Brc1ccc(Oc2ncc(CN3CCOCC3)s2)cc1,-,-,80.2,-,-
Cc1ccc(-n2c(SCC3CCCCO3)nnc2-c2ccco2)cc1 (stereo unspecified),-,-,-,57.8,-
CCCOc1ccc(CC(=O)NCc2ccco2)cc1OC,-,-,63,-,-
CCN(CC)C(=O)c1oc2ccc(S(=O)(=O)N3CCCCCC3)cc2c1C,-,-,51,-,-
CC(C)(C)n1nc2c(c1NC(=O)Cc1cccs1)CSC2,-,-,-,76,-
N#Cc1cccc(C(c2nnnn2C2CCCC2)N2CCCCCC2)c1 (stereo unspecified),-,-,-,-,-
NC(=O)CC(NC(=O)c1ccccc1)c1ccc(NC2CCCC2)c([N+](=O)[O-])c1 (stereo unspecified),.,-,.,.,.
CSC(=NC#N)N1CCN(c2cccc(Cl)c2)CC1,-,-,95,-,-
Cc1cc(S(=O)(=O)N(Cc2ccc3c(c2)OCO3)CC2CCCO2)ccc1-n1cnnn1 (stereo unspecified),-,.,95,69,-
COc1ccccc1NC(=S)NNC(=O)c1c(Cl)c(C)nn1C,-,-,-,66,-
COc1cccc(C(=O)N2CCN(C(=O)c3cccc(F)c3)CC2)c1,.,-,.,.,.
CCOC(=O)c1sc(NC(=O)CSc2nnc(Cc3ccccc3)o2)c(C(=O)OCC)c1C,-,-,54,78,-
CCOc1ccc(C2c3c(oc4ccccc4c3=O)C(=O)N2c2ccc(C)cn2)cc1OC (stereo unspecified),-,-,-,81.5,-
COc1ccc(C(=O)CCC(=O)O)cc1,-,-,-,-,-
CCOC(=O)N1CCN(c2ccc(F)cc2[N+](=O)[O-])CC1,.,-,.,.,.
CCOC(=O)CN(C(=O)CN1CCC(n2nnc3cc(C)ccc32)CC1)c1ccccc1,-,-,-,55,-
O=C(CNC(=O)c1ccc(Cl)cc1Cl)OCC(=O)c1ccc2c(c1)OCCO2,-,-,-,-,-
COc1ccc2c(c1)c(C(O)CN1CCC3(CC1)OCCO3)c(C)n2C (stereo unspecified),-,-,-,-,-
CCOc1cc(S(=O)(=O)NCc2ccccn2)c(C)cc1C,-,.,58.8,-,-
Cc1ccc(Cn2c(C3CCCN3c3nc(C)cs3)nc3cc(C(=O)NCCCO)ccc32)cc1 (stereo unspecified),.,-,.,.,.
Cc1cc(C)cc(NC(=O)C2CCN(S(=O)(=O)c3c(C)n[nH]c3C)CC2)c1,-,-,-,-,-
O=C(c1noc2c1CCc1ccccc1-2)N1CCOCC1,3.2,-,-,-,-
CC(=O)Nc1ccc(-c2nnc(SCc3ccc(C)cc3)n2C)cc1,-,-,-,-,-
COc1ccccc1OCCCOc1ccc([N+](=O)[O-])cc1Cl,-,-,-,-,-
Cc1nc(N2CCN(Cc3ccccc3)CC2)nc2c1C(=O)CCC2,-,.,55,-,-
Cn1c(=O)n(CCc2ccccc2)c(=O)c2c1nc1n2CCCN1Cc1ccccc1,-,-,-,-,-
